The nature of test [1]: qHTS assay to identify small molecule antagonists of the estrogen related receptor (ERR) signaling pathway from Tox21 library - cell viability counter screen (AID 1224834). Further: nearly all actives have a fitted effect of over 30% in size. A digest of the protocol:
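Seeded ERR cells were rested 6 h at 37 C/5% CO2 before compounds, positive and negative controls or DMSO were added. Incubation continued for 17.5 h, and viability was then quantified by CellTiter-Fluor fluorescence.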

The target of test [2] is Luciferin 4-monooxygenase (Photinus pyralis) (UniProt P08659). The test is described as follows: qHTS assay to identify small molecule inhibitors of firefly luciferase (AID 1224835). Further: nearly all actives have a fitted effect of over 25% in size. Further: potency means the concentration at half of the fitted maximal effect. The procedure, abridged:
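Biochemical qHTS: compounds run as interplate titrations against purified firefly enzyme, with D-luciferin and ATP each at its KM concentration. Light output recorded by CCD imaging.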
On the technique in general: qHTS replaces the single test concentration by a dilution series.

Test [3] is described as follows: qHTS assay to identify small molecule agonists of the constitutive androstane receptor (CAR) signaling pathway - cell viability counter screen (AID 1224836). Further: series mostly up to about 92 µM; nearly all actives have a fitted effect of over 45% in size. A digest of the protocol: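 Fluorescence from CellTiter-Fluor indicates live cells after 23 h exposure. The human hepatoma line expresses hCAR and a CYP2B6-2.2kb reporter. Incubation medium contains 0.75 uM PK11195 (final).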

Test [4] is described as follows: qHTS assay to identify small molecule antagonists of the constitutive androstane receptor (CAR) signaling pathway - cell viability counter screen (AID 1224837). Further: series mostly up to about 92 µM; nearly all actives have a fitted effect of over 45% in size. A digest of the protocol: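 To flag cytotoxic false antagonists, HepG2 hCAR/CYP2B6-2.2kb cells were treated 23 hr with 15-concentration compound series and 50 nM CITCO at 37 C/5% CO2; CellTiter-Fluor fluorescence was the measured end point.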

Test [5] addresses Nuclear receptor subfamily 1 group I member 3 (Homo sapiens) (UniProt Q14994). The test is described as follows: qHTS assay to identify small molecule antagonists of the constitutive androstane receptor (CAR) signaling pathway (AID 1224838).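 Further: HepG2 cells stably expressing hCAR with CYP2B6 luciferase reporter stimulated by CITCO; nearly all actives have a fitted effect of over 40% in size.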 A digest of the protocol: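 Human hepatoma HepG2 cells expressing hCAR and a CYP2B6 promoter (2.2 kb) luciferase construct; compound titration (15 points) with 50 nM CITCO final, 24 h at 37 C/5% CO2; luminescence via ONE-Glo after 30 min at room temperature.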

Test [6] shares this target. In words: qHTS assay to identify small molecule agonists of the constitutive androstane receptor (CAR) signaling pathway (AID 1224839).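 Further: HepG2 cells stably carrying human CAR and a CYP2B6 luciferase reporter; series mostly up to about 92 µM; nearly all actives have a fitted effect of over 15% in size.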 The procedure, abridged: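 Stable hCAR/CYP2B6-2.2kb HepG2 line in DMEM with 10% FBS; compounds (15 concentrations) and 0.75 uM PK11195 final, 24 h at 37 C/5% CO2, then ONE-Glo luminescence after 30 min.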
Test [7] can be described thus: qHTS assay to identify small molecule antagonists of the estrogen related receptor signaling pathway with the pleiotropic PPARgamma coactivator (PGC) from Tox21 10K library - cell viability counter screen (AID 1224840; active means well fitted cell-killing curve with a large enough effect in the repeat runs, not every such curve was filed as active; further: nearly all actives have a fitted effect of over 40% in size). The procedure, abridged:
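Seeded PGC/ERR cells (2,000/well, 6 h, 37 C/5% CO2) get compound by pin tool; 17.5 h incubation at 37 C; CellTiter-Fluor added, 30 min, fluorescence measured.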

Test [8] in a line: qHTS assay to identify small molecule agonists of the hypoxia (HIF-1) signaling pathway - cell viability counter screen (AID 1224844; calls by dose curve; further: nearly all actives have a fitted effect of over 50% in size). The procedure, abridged: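 HRE-bla ME-180; 0.5% dFBS; cpd 17 h, 37C, 5% CO2; CellTiter-Glo lum., 30 min RT, post-FRET read, same wells.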
Test [9] can be described thus: qHTS assay to identify small molecule agonists of H2AX (AID 1224845; active means well fitted activation curve with a large enough effect in the signal ratio in the repeat runs, not every such curve was filed as active; the % refers to the signal ratio). The procedure, abridged:
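Wild-type CHO-K1 cells, plated overnight, exposed 3hr at 37C to 15 concentrations (0.76% DMSO final). Lysed, then HTRF anti-pH2AX (S139) cryptate and anti-H2AX-d2 antibodies, 24 hr room temperature; 665/620 nm emission read.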

A short description of test [10]: qHTS assay to identify small molecule agonists of the hypoxia (HIF-1) signaling pathway (AID 1224846; active means well fitted activation curve with a large enough effect in the signal ratio in the repeat runs, not every such curve was filed as active; the % refers to the signal ratio). The procedure, abridged: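 Reporter induction in HRE-bla ME-180 cells is taken as agonism: cells sit 5 hrs after plating, receive compounds or DMSO only, incubate 17 hrs at 37C under 5% CO2, and are loaded with CCF4-AM for beta-lactamase FRET measurement.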
The nature of test [11]: qHTS assay to identify small molecule agonists of H2AX - cell viability counter screen (AID 1224847; calls by dose curve; further: top concentration of the series differs between compounds; nearly all actives have a fitted effect of over 30% in size). The procedure, abridged:
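Viability of CHO-K1 (wild type) cells after 3 hr compound exposure was measured by CellTiter-Glo luminescence.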

A short description of test [12]: qHTS RealTime-Glo MT Cell Viability Assay in HepG2 cells - 24 hour (AID 1224867). Further: nearly all actives have a fitted effect of over 50% in size. The procedure, abridged: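 Compound treatment began 5 h after plating HepG2 cells (600/well) with NanoLuc luciferase and prosubstrate. Plates stayed at 37 C for 40 h; luminescence was captured at six time points, 0 h through 40 h.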
A short description of test [13]: qHTS RealTime-Glo MT Cell Viability Assay in HEK293 cells - 32 hour (AID 1224868). Further: top concentration of the series differs between compounds; nearly all actives have a fitted effect of over 50% in size. The procedure, abridged: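 Quantitative high-throughput screen of the Tox21 10K library in HEK293: cells and RealTime-Glo reagents plated together, compound added at 5 h, luminescence monitored through 40 h at 37 C.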
Test [14] can be described thus: A CellTox Green Cytotoxicity Assay to monitor cytotoxicity in HEK293 cells - 0 hour (AID 1224869). Further: nearly all actives have a fitted effect of over 50% in size. A digest of the protocol: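 Tox21 screen in HEK293: membrane-impermeant cyanine dye fluoresces on binding dead-cell DNA; compound pinned 5 h post-seeding, plates held at 37 C, signal read repeatedly through 40 h.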
Test [15] can be described thus: qHTS assay to identify small molecule antagonists of the estrogen related receptor signaling pathway with the pleiotropic PPARgamma coactivator (PGC) from Tox21 10K library (AID 1224841; call rule not given here). The procedure, abridged:
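Test chemicals dissolved in DMSO were applied to pre-incubated (6 h) PGC/ERR cells at 2,000 cells/well for an 18 h, 37 C treatment; reporter luminescence was then read using One-Glo.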

Test [16] is described as follows: qHTS assay to identify small molecule agonists of the estrogen related receptor signaling pathway with the pleiotropic PPARgamma coactivator (PGC) from Tox21 10K library (AID 1224842). Further: nearly all actives have a fitted effect of over 15% in size. The procedure, abridged:
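PGC/ERR reporter cell line, 2,000 cells per well, incubated 6 h at 37 C before 23 nL compound in DMSO was added. After 18 h at 37 C, One-Glo luminescence read following 30 min at room temperature.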

Test [17] has as its target Thyrotropin receptor (Homo sapiens) (UniProt P16473). The test is described as follows: qHTS assay to identify small molecule agonists of the thyroid stimulating hormone receptor (TSHR) signaling pathway (AID 1224843; calls by dose curve; further: nearly all actives have a fitted effect of over 45% in size). The procedure, abridged: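 HEK293/TSHR, 800 cells/well; cpd 30 min RT; add cAMP-d2 + anti-cAMP-cryptate, 1 h RT; fluorescence read on plate reader. 15-pt titration, n=3.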

A short description of test [18]: qHTS assay to identify small molecule antagonists of the estrogen related receptor (ERR) signaling pathway from Tox21 library (AID 1224848). Further: nearly all actives have a fitted effect of over 50% in size. A digest of the protocol:
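Compounds dissolved in DMSO are pin-transferred onto ERR reporter cells (2,000 per well) that have settled for 6 h at 37 C. Plates then incubate 18 h at 37 C before ONE-Glo luciferase reagent and a luminescence read 30 min later.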

The nature of test [19]: qHTS assay to identify small molecule agonists of the estrogen related receptor (ERR) signaling pathway from Tox21 library (AID 1224849; calls by dose curve; further: nearly all actives have a fitted effect of over 15% in size). The procedure, abridged:
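Tox21 compounds tested for ERR agonism in an NTP reporter cell line: 18 h treatment at 37 C, then ONE-Glo luminescence.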

SMILES strings stand for the structures. Inconclusive results are not listed. Calls of active or inactive are those of the source. Unless noted, the call rests on the fitted dose curve; in most records, active means well fitted curve in the direction sought with a large enough effect in the repeat runs; inconclusive means weak or mixed curves; inactive means no such curve, though single readings can be large; an effect the other way counts as inactive or inconclusive.

Sequence of Thyrotropin receptor (Homo sapiens) (P16473 whole entry, looked up): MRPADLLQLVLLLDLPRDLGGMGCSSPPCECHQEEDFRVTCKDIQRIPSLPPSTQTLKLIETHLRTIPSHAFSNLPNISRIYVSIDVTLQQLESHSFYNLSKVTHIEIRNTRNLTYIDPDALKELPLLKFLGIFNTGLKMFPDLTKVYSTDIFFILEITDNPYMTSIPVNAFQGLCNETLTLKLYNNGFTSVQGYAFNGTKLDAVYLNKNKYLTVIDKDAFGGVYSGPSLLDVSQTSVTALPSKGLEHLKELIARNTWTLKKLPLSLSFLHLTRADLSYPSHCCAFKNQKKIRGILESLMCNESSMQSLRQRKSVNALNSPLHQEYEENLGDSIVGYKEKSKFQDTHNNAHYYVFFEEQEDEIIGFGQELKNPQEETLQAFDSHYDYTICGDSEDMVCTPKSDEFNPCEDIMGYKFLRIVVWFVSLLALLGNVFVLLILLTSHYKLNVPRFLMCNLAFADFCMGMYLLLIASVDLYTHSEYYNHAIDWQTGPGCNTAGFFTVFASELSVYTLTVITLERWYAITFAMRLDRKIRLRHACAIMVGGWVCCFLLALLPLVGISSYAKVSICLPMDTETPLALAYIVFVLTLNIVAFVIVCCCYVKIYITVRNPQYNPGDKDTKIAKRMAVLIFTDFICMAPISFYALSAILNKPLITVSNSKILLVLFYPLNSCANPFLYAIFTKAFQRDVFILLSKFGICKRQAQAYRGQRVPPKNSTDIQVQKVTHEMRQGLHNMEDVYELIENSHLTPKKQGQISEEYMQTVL
Sequence of Luciferin 4-monooxygenase (Photinus pyralis) (P08659 whole entry, looked up): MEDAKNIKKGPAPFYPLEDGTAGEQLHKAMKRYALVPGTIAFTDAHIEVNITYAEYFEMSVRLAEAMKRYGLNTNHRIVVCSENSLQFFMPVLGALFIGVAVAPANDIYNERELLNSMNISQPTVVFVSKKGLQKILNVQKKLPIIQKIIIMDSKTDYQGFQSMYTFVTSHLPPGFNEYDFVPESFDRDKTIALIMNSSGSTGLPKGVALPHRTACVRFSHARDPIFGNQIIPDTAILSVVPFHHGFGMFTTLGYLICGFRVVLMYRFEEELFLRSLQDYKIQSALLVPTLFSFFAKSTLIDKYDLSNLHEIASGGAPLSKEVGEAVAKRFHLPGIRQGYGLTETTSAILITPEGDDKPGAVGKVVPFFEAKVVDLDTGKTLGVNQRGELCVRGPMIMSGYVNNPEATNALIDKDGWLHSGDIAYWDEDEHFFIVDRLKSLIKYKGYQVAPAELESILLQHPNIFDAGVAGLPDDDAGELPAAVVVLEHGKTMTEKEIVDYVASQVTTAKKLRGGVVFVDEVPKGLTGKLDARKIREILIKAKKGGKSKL
Sequence of Nuclear receptor subfamily 1 group I member 3 (Homo sapiens) (Q14994 whole entry, looked up): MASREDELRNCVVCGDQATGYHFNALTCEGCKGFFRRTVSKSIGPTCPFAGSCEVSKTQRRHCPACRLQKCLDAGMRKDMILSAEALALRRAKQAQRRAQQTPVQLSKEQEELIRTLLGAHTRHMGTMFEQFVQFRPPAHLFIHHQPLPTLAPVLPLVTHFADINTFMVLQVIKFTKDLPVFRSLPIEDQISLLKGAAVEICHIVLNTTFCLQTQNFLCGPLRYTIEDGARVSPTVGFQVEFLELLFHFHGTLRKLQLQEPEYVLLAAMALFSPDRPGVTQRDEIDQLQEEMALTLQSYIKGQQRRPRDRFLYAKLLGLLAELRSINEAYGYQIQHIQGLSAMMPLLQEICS

Consider `CCCCCCCCCCCC(=O)OC`, for which the Potency result in test [1], in test [2], in test [3], in test [4], in test [6] and in test [7] was “inactive” throughout. Moreover, the Potency entry in test [12] and in [13] was “inactive” in each case. The compound was classed as inactive in test [5], in test [8], in test [9], in test [10], in test [11] and in test [14].

Consider `NCCN1CCNCC1`, for which the Potency result in test [1], in test [2], in [3], in test [4], in [6] and in test [7] was “inactive” each time. Further, the Potency entry in test [12] and in [13] was “inactive” in each case. Moreover, the compound was classed as inactive in [5], in [8], in [9], in test [10], in [11] and in test [14].

As to `CCOCC(=O)O`, the Potency result in test [1], in test [2], in test [3], in test [4], in test [6] and in test [7] was “inactive” each time. Further, the Potency result in test [15], in test [12] and in [13] was “inactive” each time. Further, the compound was called inactive in test [5], in [16], in [17], in [8], in test [9] and in test [10]. In addition, the call in test [11], in [18], in test [19] and in test [14] was inactive.

Turning to `c1ccc2c(c1)Cc1ccccc1-2`, the Potency entry in test [1], in test [2], in [3], in test [4], in test [7] and in test [13] was “inactive” in each case. For the same compound, the result in test [17], in test [8], in test [9], in test [10], in test [11] and in [14] was inactive.

Consider `COc1ccccc1OCC(O)CO` (stereo unspecified), for which the Potency entry in test [1], in test [2], in test [3], in [4], in test [7] and in test [12] was “inactive” throughout. The Potency entry in [13] was “inactive”. The compound was classed as inactive in test [17], in test [8], in test [9], in test [11] and in test [14].

As for `O=C1C(c2[nH]c3ccccc3c2O)=Nc2ccccc21`, the Potency result in [1], in test [2], in [3], in test [4], in [6] and in test [7] was “inactive” in each case. Also, the Potency result in test [15] and in [13] was “inactive” throughout. Further, the call in [5], in test [16], in test [8], in test [9], in test [10] and in test [18] was inactive. The result in test [19] and in [14] was inactive.

In the case of `C[C@]12CCC(=O)C=C1CC[C@@H]1[C@@H]2[C@@H](O)C[C@@]2(C)[C@H]1CC[C@]2(O)C(=O)CO`, the Potency entry in [1], in test [2], in test [3], in [4], in [6] and in [7] was “inactive” in each case. Further, the result in test [8], in test [9], in test [11] and in [14] was inactive.

Take `O=C(OCC1CCC2OC2C1)C1CCC2OC2C1` (stereo unspecified): the Potency result in [1], in test [2], in [3], in test [4], in test [6] and in test [7] was “inactive” throughout. For the same compound, the Potency entry in test [13] was “inactive”. Besides, the result in test [5], in test [17], in test [8], in test [9], in [10] and in test [11] was inactive. In test [14], the call was inactive.

In the case of `CC(C)OC(=O)COc1ccc(Cl)cc1Cl`, the Potency entry in test [1], in [3], in test [4], in test [6], in test [7] and in test [13] was “inactive” in each case. The Potency in [2] was 35 µM (active). Moreover, the result in test [5], in [8], in test [9], in [10], in test [11] and in test [14] was inactive.

For `NCCNCCN`, the Potency entry in test [1], in [2], in [3], in test [4], in test [6] and in test [7] was “inactive” in each case. Also, the Potency entry in test [15] and in [13] was “inactive” each time. In addition, the compound was called inactive in test [5], in test [16], in test [8], in test [9], in test [10] and in test [11]. For the same compound, the compound was classed as inactive in test [18], in [19] and in [14].

These data come from PubChem BioAssay (Tox21).
